This passage reports outcome and AC50 results from PubChem BioAssay (EPA / NIEHS).

Results filed as inconclusive are left out. Some compounds were tested as several samples or in several runs, with calls that do not always agree. Active and inactive are the calls of the source. The calls were made as follows: active = hit-call score of the fitted dose curve at least 0.9, where 1 is the maximum; inconclusive = response in the unintended direction; inactive = score below 0.9.

In test [1] the target is sheep Cyclooxygenase-1 (Cox1), PTGS1 (gene 443551) (UniProt P05979). Put plainly: NVS_ENZ_oCOX1: NovaScreen (NVS) Enzymatic Assay for sheep Cyclooxygenase-1 (Cox1) (AID 2283239).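 Also: actives reduce cyclooxygenase activity so potencies are for inhibitors.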 Put shortly: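 Native ovine seminal vesicle protein serves as enzyme source in this biochemical assay. Colorimetric signal is recorded 0.66 h after chemical addition, and decreases versus the DMSO control define activity.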

For test [2], the target named is sheep Cyclooxygenase-2 (Cox2), PTGS2 (gene 443460) (UniProt P79208). The test is described as follows: NVS_ENZ_oCOX2: NovaScreen (NVS) Enzymatic Assay for sheep Cyclooxygenase-2 (Cox2) (AID 2283231). Put shortly: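 Compounds were first run at 25 uM in duplicate against tissue-extracted ovine COX-2; those passing a preset inhibition threshold went to singleton concentration-response testing with a 50 uM maximum. Read-out: absorbance at 0.66 hour.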

In test [3] the target is human Serotonin, 5-Hydroxytryptamine Receptor 5A (5HT5A), HTR5A (gene 3361) (UniProt P47898). The test is described as follows: NVS_GPCR_h5HT5A: NovaScreen (NVS) G Protein-Coupled Receptor Assay for human Serotonin, 5-Hydroxytryptamine Receptor 5A (5HT5A) (AID 2283251). Put shortly:
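Membranes from HEK293 cells, radioligand binding read by filtration and scintillation after 1 h. Single-concentration duplicate testing at 25 uM, then concentration-response for actives; positive-direction fitting relative to DMSO.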

Test [4] deals with human Vascular Endothelial Growth Factor Receptor 2 (VEGFR2), KDR (gene 3791) (UniProt P35968). The test is described as follows: NVS_ENZ_hVEGFR2: NovaScreen (NVS) Enzymatic Assay for human Vascular Endothelial Growth Factor Receptor 2 (VEGFR2) (AID 2283230). Put shortly:
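Cell-free recombinant VEGFR2 kinase, fluorescent substrate with electrophoretic mobility-shift separation; read 1 h after dosing. Screened at 25 uM in duplicate, hits to concentration-response up to 50 uM; loss-of-signal versus DMSO.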

The target in test [5] is rat Monoamine Oxidase, MAO-B, Peripheral (MAOBP), Maob (gene 25750) (UniProt P19643). Put plainly: NVS_ENZ_rMAOBP: NovaScreen (NVS) Enzymatic Assay for rat Monoamine Oxidase, MAO-B, Peripheral (MAOBP) (AID 2283242).
Test [6] has as its target rat Monoamine Oxidase, MAO-B, Central (MAOBC), Maob (gene 25750) (UniProt P19643). Put plainly: NVS_ENZ_rMAOBC: NovaScreen (NVS) Enzymatic Assay for rat Monoamine Oxidase, MAO-B, Central (MAOBC) (AID 2283238). Put shortly: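 Cell-free radiometric assay, rat brain lysate. Read-out: scintillation counts, 1.17 h post-dosing. Screen 25 uM in duplicate; actives (e.g. ≥30% inhibition) then singleton concentration-response, max 50 uM. Activity loss fitted relative to DMSO.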

In test [7] the target is guinea pig Opioid, Kappa 1 Receptor (OpiateK), OPRK1 (gene 100135587) (UniProt P41144). Put plainly: NVS_GPCR_gOpiateK: NovaScreen (NVS) G Protein-Coupled Receptor Assay for guinea pig Opioid, Kappa 1 Receptor (OpiateK) (AID 2283252).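 Also: active means reduced radioligand binding relative to DMSO.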 Put shortly: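 Cell-free tissue prep: guinea pig cerebellar membranes, radioligand displacement, 2 h incubation. Readout: filtration plus scintillation counting. Primary single-point 25 uM duplicate; actives retested in concentration series; DMSO negative control.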

The target in test [8] is rat Constitutive Nitric Oxide Synthase (CNOS), Nos1 (gene 24598) (UniProt P29476). The test is described as follows: NVS_ENZ_rCNOS: NovaScreen (NVS) Enzymatic Assay for rat Constitutive Nitric Oxide Synthase (CNOS) (AID 2283236). Put shortly: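 Single 25 uM duplicate screen, then concentration series to 50 uM for chemicals meeting threshold. Rat brain membrane-derived CNOS activity detected radiometrically by filtration and scintillation counting, 1 h after compound addition; DMSO as baseline.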

The target of test [9] is Adenosine receptor A1 (Bos taurus) (UniProt P28190). Put plainly: NVS_GPCR_bAdoR_NonSelective: NovaScreen (NVS) G Protein-Coupled Receptor Assay for bovine Adenosine Receptor (AdoR), Non-selective Binding (AID 2283244). Put shortly: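 Cell-free binding with membranes from bovine striatum: radioligand displaced by test chemical, read after 1 h by filtration and scintillation. Single-point 25 uM duplicate primary, 50 uM top concentration in follow-up curves, DMSO baseline.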

In test [10] the test system is guinea pig Leukotriene B4 Receptor (LTB4), gene 100379538. Put plainly: NVS_GPCR_gLTB4: NovaScreen (NVS) G Protein-Coupled Receptor Assay for guinea pig Leukotriene B4 Receptor (LTB4) (AID 2283247). Put shortly:
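Membranes from guinea pig spleen incubated 2 h with radioligand and compound; bound counts measured by filtration and scintillation. Screened first at 25 uM in duplicate, then actives titrated to a 50 uM top concentration relative to DMSO.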

In test [11] the target is guinea pig Leukotriene D4 Receptor (LTD4), CYSLTR1 (gene 100135514) (UniProt Q2NNR5). Put plainly: NVS_GPCR_gLTD4: NovaScreen (NVS) G Protein-Coupled Receptor Assay for guinea pig Leukotriene D4 Receptor (LTD4) (AID 2283248). Put shortly: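 Guinea pig lung membrane preparation; bound radioligand measured by filter scintillation after 1 h, loss of signal versus DMSO marking displacement. Compounds tested at 25 uM in duplicate, hits retested to max 50 uM.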

The nature of test [12]: NVS_GPCR_bNPY_NonSelective: NovaScreen (NVS) G Protein-Coupled Receptor Assay for bovine Neuropeptide Y (NPY) Receptor, Non-selective Binding (AID 2283245). Put shortly: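 Displacement of radioligand from bovine hippocampal membrane receptors, read by filtration and scintillation counting after 1 hour. Concentration-response to a top of 50 uM followed a 25 uM duplicate primary screen. Loss of signal versus DMSO.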

Test [13] concerns rat Monoamine Oxidase, MAO-A, Central (MAOAC), gene 29253. Put plainly: NVS_ENZ_rMAOAC: NovaScreen (NVS) Enzymatic Assay for rat Monoamine Oxidase, MAO-A, Central (MAOAC) (AID 2283243).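 Also: potency refers to inhibition seen as signal drop below DMSO baseline.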 Put shortly:
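Lysate-based radiometric enzyme assay using rat brain tissue; 1.5 h treatment; 25 uM single-point duplicate screen, concentration-response follow-up; loss of signal versus DMSO.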

Test [14] addresses human Serotonin, 5-Hydroxytryptamine Receptor 2A (5HT2A), HTR2A (gene 3356) (UniProt P28223). The test is described as follows: NVS_GPCR_h5HT2A: NovaScreen (NVS) G Protein-Coupled Receptor Assay for human Serotonin, 5-Hydroxytryptamine Receptor 2A (5HT2A) (AID 2283249). Put shortly:
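Radioligand displacement on human cortex tissue extract, counted by filtration and scintillation 1.5 h post-dosing. Initial single-concentration screen at 25 uM in duplicate, concentration series in follow-up; DMSO as baseline.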

For test [15], the system named is guinea pig Muscarinic, Peripheral (Mperiperal) Receptor, Non-selective Binding, gene 100379235. Put plainly: NVS_GPCR_gMPeripheral_NonSelective: NovaScreen (NVS) G Protein-Coupled Receptor Assay for guinea pig Muscarinic, Peripheral (Mperiperal) Receptor, Non-selective Binding (AID 2283250). Put shortly:
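Screened in duplicate at 25 uM, hits retested in concentration series to 50 uM max, using bladder membrane radioligand displacement from guinea pig. Filtration and scintillation counting 1 h post-dose, fitted relative to DMSO.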

Sequence of guinea pig Opioid, Kappa 1 Receptor (OpiateK), OPRK1 (gene 100135587) (P41144 whole entry, looked up): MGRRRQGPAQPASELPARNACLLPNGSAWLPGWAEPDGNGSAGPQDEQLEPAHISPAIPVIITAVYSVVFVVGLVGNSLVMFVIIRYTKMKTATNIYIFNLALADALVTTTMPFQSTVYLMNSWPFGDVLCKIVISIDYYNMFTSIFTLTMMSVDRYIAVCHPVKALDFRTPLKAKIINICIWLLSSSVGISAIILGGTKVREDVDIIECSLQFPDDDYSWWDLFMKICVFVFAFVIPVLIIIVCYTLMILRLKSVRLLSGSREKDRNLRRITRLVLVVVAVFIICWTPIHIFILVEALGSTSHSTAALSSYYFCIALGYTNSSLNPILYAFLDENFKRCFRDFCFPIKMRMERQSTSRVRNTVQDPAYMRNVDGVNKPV
Sequence of human Vascular Endothelial Growth Factor Receptor 2 (VEGFR2), KDR (gene 3791) (P35968 whole entry, looked up): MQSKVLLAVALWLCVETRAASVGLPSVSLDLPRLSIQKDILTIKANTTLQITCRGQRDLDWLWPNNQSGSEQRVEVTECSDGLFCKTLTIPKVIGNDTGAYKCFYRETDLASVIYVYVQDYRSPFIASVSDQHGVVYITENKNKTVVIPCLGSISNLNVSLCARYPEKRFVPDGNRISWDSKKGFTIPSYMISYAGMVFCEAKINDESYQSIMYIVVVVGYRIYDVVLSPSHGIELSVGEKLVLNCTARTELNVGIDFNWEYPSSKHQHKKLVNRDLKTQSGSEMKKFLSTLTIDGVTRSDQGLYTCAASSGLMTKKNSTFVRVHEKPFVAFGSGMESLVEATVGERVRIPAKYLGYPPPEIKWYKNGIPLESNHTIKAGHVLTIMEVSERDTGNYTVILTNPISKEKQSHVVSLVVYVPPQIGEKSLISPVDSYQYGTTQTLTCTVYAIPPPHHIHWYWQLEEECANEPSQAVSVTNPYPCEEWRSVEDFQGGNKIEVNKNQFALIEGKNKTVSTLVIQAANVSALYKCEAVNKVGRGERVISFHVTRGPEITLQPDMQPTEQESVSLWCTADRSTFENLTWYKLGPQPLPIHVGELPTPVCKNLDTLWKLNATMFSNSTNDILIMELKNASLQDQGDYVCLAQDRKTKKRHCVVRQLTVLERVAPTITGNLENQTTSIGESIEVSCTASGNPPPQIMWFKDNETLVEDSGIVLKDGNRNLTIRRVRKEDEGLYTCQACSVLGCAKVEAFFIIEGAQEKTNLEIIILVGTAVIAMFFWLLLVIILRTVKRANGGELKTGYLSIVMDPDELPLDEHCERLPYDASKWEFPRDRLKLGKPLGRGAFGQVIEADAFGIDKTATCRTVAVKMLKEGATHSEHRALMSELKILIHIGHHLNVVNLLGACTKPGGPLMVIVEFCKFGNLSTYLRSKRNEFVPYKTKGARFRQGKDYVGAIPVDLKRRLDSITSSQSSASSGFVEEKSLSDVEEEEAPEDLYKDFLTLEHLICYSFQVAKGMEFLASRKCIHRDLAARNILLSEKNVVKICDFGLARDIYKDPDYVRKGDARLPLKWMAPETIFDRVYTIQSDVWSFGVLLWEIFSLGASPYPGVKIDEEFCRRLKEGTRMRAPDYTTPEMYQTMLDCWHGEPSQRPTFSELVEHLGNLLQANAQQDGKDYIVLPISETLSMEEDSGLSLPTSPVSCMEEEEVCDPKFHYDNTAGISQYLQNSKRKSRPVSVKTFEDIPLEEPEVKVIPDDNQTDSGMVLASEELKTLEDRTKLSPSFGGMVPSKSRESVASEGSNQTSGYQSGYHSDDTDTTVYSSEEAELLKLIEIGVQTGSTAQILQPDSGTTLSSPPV
Sequence of human Serotonin, 5-Hydroxytryptamine Receptor 5A (5HT5A), HTR5A (gene 3361) (P47898 whole entry, looked up): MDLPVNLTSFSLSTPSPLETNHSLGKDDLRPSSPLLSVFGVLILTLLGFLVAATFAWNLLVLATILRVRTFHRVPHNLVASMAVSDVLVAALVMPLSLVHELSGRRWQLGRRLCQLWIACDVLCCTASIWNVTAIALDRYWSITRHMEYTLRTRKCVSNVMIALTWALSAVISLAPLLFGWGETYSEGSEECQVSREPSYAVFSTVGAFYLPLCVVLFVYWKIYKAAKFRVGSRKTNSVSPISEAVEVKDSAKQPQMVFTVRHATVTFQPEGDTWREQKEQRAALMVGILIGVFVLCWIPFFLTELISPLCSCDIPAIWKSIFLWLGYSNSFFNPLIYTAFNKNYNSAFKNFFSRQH
Sequence of sheep Cyclooxygenase-2 (Cox2), PTGS2 (gene 443460) (P79208 whole entry, looked up): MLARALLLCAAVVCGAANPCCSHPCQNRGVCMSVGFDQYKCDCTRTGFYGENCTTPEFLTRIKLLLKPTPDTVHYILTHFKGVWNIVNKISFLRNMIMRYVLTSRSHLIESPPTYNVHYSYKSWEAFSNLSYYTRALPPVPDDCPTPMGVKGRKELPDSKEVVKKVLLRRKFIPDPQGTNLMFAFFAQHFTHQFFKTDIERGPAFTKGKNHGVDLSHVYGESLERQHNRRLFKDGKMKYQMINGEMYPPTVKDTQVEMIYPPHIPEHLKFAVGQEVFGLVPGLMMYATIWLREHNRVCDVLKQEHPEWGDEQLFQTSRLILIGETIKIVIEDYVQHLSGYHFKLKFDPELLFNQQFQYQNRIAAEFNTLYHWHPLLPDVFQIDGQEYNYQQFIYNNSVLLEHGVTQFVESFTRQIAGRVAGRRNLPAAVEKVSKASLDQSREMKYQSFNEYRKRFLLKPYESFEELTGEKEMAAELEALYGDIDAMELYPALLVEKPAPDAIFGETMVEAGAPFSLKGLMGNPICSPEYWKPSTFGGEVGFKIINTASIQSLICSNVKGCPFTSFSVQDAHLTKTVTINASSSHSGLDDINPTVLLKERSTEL
Sequence of Adenosine receptor A1 (Bos taurus) (P28190 whole entry, looked up): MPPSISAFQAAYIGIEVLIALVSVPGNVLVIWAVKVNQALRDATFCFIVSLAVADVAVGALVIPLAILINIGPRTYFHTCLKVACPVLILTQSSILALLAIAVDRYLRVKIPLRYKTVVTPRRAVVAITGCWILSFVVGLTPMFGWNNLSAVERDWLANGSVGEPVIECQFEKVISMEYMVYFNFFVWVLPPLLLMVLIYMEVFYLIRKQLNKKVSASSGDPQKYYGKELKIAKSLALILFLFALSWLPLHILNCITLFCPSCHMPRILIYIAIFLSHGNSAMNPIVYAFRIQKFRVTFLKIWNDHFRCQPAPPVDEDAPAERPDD
Sequence of sheep Cyclooxygenase-1 (Cox1), PTGS1 (gene 443551) (P05979 whole entry, looked up): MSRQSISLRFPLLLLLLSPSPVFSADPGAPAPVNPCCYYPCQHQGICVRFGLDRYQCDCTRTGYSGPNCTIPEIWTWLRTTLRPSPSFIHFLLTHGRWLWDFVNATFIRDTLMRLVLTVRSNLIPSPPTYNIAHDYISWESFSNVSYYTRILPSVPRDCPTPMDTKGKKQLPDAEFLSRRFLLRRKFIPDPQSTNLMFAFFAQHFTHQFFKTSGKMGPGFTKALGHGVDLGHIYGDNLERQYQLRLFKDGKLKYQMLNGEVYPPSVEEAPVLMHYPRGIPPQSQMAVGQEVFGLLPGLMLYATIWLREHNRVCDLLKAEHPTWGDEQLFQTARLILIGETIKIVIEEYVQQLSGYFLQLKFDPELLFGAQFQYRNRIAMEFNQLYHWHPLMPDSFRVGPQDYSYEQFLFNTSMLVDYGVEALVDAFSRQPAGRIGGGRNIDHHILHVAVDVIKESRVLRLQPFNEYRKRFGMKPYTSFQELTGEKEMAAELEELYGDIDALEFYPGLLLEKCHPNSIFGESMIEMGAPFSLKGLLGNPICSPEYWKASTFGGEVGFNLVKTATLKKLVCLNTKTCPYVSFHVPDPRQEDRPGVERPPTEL
Sequence of guinea pig Leukotriene D4 Receptor (LTD4), CYSLTR1 (gene 100135514) (Q2NNR5 whole entry, looked up): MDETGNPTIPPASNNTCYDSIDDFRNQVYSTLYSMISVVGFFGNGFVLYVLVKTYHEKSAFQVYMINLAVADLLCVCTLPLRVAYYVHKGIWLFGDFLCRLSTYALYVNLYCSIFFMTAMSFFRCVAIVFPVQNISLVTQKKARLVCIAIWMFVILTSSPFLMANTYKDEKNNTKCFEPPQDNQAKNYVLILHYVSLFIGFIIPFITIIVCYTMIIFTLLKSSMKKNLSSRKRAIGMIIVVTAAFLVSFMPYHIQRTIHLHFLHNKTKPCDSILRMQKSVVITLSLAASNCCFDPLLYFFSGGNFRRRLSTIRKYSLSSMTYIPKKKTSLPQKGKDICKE
Sequence of human Serotonin, 5-Hydroxytryptamine Receptor 2A (5HT2A), HTR2A (gene 3356) (P28223 whole entry, looked up): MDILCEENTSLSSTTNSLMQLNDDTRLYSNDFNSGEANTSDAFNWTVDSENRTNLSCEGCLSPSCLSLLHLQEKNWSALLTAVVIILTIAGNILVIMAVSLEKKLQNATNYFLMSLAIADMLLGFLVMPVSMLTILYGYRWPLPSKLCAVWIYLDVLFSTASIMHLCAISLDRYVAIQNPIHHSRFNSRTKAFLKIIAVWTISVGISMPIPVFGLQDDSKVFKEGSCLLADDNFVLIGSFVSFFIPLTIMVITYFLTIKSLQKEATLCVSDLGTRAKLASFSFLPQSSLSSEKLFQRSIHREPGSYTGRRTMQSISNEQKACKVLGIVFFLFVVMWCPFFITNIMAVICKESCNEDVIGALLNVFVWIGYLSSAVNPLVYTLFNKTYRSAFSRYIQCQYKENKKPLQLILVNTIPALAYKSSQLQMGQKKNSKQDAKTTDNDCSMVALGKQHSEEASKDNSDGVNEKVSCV
Sequence of rat Monoamine Oxidase, MAO-B, Peripheral (MAOBP), Maob (gene 25750) (P19643 whole entry, looked up): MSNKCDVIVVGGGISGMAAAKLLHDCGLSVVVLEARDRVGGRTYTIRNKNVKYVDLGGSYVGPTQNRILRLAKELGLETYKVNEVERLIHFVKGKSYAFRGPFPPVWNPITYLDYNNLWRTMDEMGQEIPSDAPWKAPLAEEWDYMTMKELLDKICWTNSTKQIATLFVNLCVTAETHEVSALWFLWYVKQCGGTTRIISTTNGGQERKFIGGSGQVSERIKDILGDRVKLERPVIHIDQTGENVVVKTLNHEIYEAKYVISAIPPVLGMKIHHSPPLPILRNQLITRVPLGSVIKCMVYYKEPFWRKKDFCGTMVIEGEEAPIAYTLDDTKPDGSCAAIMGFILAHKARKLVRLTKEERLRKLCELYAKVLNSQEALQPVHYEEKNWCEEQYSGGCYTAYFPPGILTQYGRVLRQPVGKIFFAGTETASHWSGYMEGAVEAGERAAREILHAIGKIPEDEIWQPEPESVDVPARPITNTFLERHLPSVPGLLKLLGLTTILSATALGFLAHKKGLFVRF

Consider `CCCCCCCCCc1ccc(O)cc1`, for which the result in test [1] was inactive.
Turning to `CCC(=O)O[C@H]1CC[C@H]2[C@@H]3CCC4=CC(=O)CC[C@]4(C)[C@H]3CC[C@]12C`, in test [2], the result was inactive.
As to `COc1ccc(O)c(C(C)(C)C)c1`, the compound was called inactive in test [3].
Turning to `ClC(Cl)=C(c1ccc(Cl)cc1)c1ccc(Cl)cc1`, the call in [4] and in [1] was inactive.
Take `CCCN(CCC)N=O`: the compound was called inactive in [4].
The AC50 is the concentration giving half of the maximal activity seen. For the compound `CCSC(=O)N(CC)C1CCCCC1`, in test [5], the half-maximal activity concentration (AC50) is 32.8 µM (active).
With `CC(C)(O)C(=O)Nc1ccc([N+](=O)[O-])c(C(F)(F)F)c1`, in test [6], the AC50 was 12.1 µM (active). The result in [5] and in test [7] was inactive.
For `CN(C)c1nc(=O)n(C2CCCCC2)c(=O)n1C`, the call in test [8] was inactive.
Turning to `CCOC(=O)C(O)(c1ccc(Cl)cc1)c1ccc(Cl)cc1`, the outcome in [4] was inactive.
With `Clc1ccc(C(c2ccccc2Cl)C(Cl)(Cl)Cl)cc1` (stereo not given), the result in [4] and in test [1] was inactive.
As to `N#Cc1ccc(N(CC(N)=O)CC(F)(F)F)cc1C(F)(F)F`, in test [2], the AC50 is 6.58 µM (active).
As for `O=C(O)C(F)(F)C(F)(F)C(F)(F)C(F)(F)C(F)(F)C(F)(F)C(F)(F)C(F)(F)C(F)(F)F`, the compound was classed as inactive in [9] and in test [11]. For the same compound, the concentration at half-maximal activity (AC50) in test [10] is 11.6 µM (active); in [3], 20.7 µM (active).
For `CO/C=C(/C(=O)OC)c1ccccc1COc1cccc(C(F)(F)F)n1`, the compound was called inactive in test [12].
Regarding `NS(=O)(=O)C(F)(F)C(F)(F)C(F)(F)C(F)(F)C(F)(F)C(F)(F)C(F)(F)C(F)(F)F`, the half-maximal activity concentration (AC50) in test [9] was 13.1 µM (active).
In the case of `Nc1ccc(-c2ccc(N)cc2)cc1`, in [13], the half-maximal activity concentration (AC50) is 16.6 µM (active).
For the compound `O=S(=O)(O)C(F)(F)C(F)(F)C(F)(F)C(F)(F)C(F)(F)C(F)(F)F`, in test [4], the compound was classed as inactive. The AC50 in test [10] is 10.8 µM (active).
`Cc1cccc(C)c1N`: the call in [2] and in test [14] was inactive.
Take `CCC(C)(c1ccc(O)cc1)c1ccc(O)cc1`: the half-maximal activity concentration (AC50) in test [10] is 6.38 µM (active); in test [3] it was 13.4 µM (active). In test [7], the result was inactive.
Consider `Oc1c(Cl)c(Cl)c(Cl)c(Cl)c1Cl`, for which the figures for the half-maximal activity concentration (AC50) in test [13] and in test [7] were 15.5 µM (active) and 12.6 µM (active), respectively. The compound was called inactive in [9], in test [11] and in test [7].
For `Oc1ccc(C(c2ccc(O)cc2)(C(F)(F)F)C(F)(F)F)cc1`, the half-maximal activity concentration (AC50) was 0.436 µM (active) in test [10]; 10.4 µM (active) in test [14]; 13.6 µM (active) in test [15]; 8.39 µM (active) in test [3]; 14 µM (active) in test [7].
`CN(C)CCO`: the result in test [8] was inactive.
